# Active and inactive are the calls of the source. Entries that show only a call come without a potency. Calls come from the whole dose curve; as a rule, active = well fitted activation curve with a large enough effect; inconclusive = small, poorly fitted or top-dose-only effect; inactive = no such curve, though single readings can be large or run the other way.
# Experiment: Counterscreen for Identifying a Potential Treatment of Ataxia-Telangiectasia: Hit Validation
# Conditions: cell-free AlphaLISA/AlphaScreen artifact counterscreen, PBS only, no cells; series mostly up to 76.9 µM
# Procedure, shortened: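 Without cells, compounds at up to 76.7 uM final were combined with premixed anti-pKAP1/anti-KAP1 AlphaLISA bead reagents, protease inhibitors and lysis buffer; signal read after 6 hr at 25C to flag assay-platform artifacts.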
# Potency is the fitted concentration of half-maximal effect.
row,SMILES,Potency
1,CN(C)S(=O)(=O)c1ccc(NC(=O)c2ccc([N+](=O)[O-])cc2)cc1,inactive
2,CCn1c(=NC(=O)CN2C(=O)CCC2=O)sc2c(OC)ccc(OC)c21,inactive
3,C/C(CCC1CC(C)OC1=O)=N\NC(N)=S (stereo not given),inactive
4,COc1cccc(CN2CCN(Cc3cc(OC)c(OC)cc3OC)CC2)c1,inactive
5,CCNC(=S)N(Cc1cc2cccc(C)c2[nH]c1=O)C1CCCC1,inactive
6,COc1ccccc1C1CCN(C(=O)c2ccc(Cl)cc2)CC1,inactive
7,Cc1nn(CC(=O)N(C)Cc2ccc(F)cc2)c(C)c1[N+](=O)[O-],inactive
8,COCCCNC(=O)c1c[nH]c2ccc(S(=O)(=O)N(C)c3ccccc3C)cc2c1=O,inactive
9,CCC[C@H]1CCCC/C=C\CCCC(=O)OCCN1C(=O)OC(C)(C)C,inactive
10,O=C(Nc1cc(S(=O)(=O)N2CCOCC2)ccc1Cl)c1cc(=O)c2ccccc2o1,inactive
11,Brc1c(C[n+]2ccccc2)nc2ccccn12,inactive
12,CCN(CC)CCNC(=O)CCc1c(C)nc2c(c(C)nn2-c2ccc(C)cc2)c1C,inactive
13,CC(=O)Nc1ccc(S(=O)(=O)NCC2(N3CCOCC3)CCCCC2)cc1,inactive
14,CC(=O)Nc1ccc(NC(=O)CSc2nnnn2-c2ccc(F)cc2)cc1,inactive
15,COc1cccc(OCCc2c(C)n[nH]c2C)c1,inactive
16,COc1ccccc1OC(=O)Nc1ccc(Cl)cc1,6.54 µM (active)
17,CCCc1nn(C)c(C(=O)Nc2ccc(C(C)(C)C)cc2)c1Cl,inactive
18,CCc1ccc(NC(=O)N[C@H](C(=O)O)C(C)CC)cc1 (stereo not given in full),inactive
19,COc1ccc(NC(=O)C2CC2)cc1OC1CCCC1,inactive
20,COc1ccccc1N1CN(CCc2ccccc2)CNC1=S,inactive

row,SMILES,Potency
1,CCN(CC)c1ccc2cc(-c3nc4ccccc4[nH]3)c(=O)oc2c1,4.63 µM (active)
2,O=C(O)c1ccc(/C=C/c2nc3ccccc3c(=O)[nH]2)cc1,inactive
3,O=C(OCCc1cc2ccccc2c(=O)o1)c1cccc(Br)c1,inactive
4,Cc1oc2ccc(OCc3ccc(Br)cc3)cc2c1C(=O)O,inactive
5,CC(C)NC(=O)c1ccc(COc2ccc(C(C)(C)C)cc2)o1,inactive
6,CC(C)c1ccc(C(C(=O)NC2CCCCC2)N(C(=O)c2ccccn2)c2cccnc2)cc1 (stereo not given),inactive
7,O=C(C[n+]1cccc2ccccc21)c1ccc(NC(=O)c2ccccc2)cc1,inactive
8,C=CCC(CC)C(=O)NC(=O)N1CCCc2ccccc21 (stereo not given),inactive
9,CCc1ccc(NC(=O)CNCc2ccc(OC)c(OC)c2)cc1,inactive
10,C[C@@H]1Cc2c(O)c(O)cc(O)c2C(=O)O1,inactive
11,CCC(=O)NC1=C(Cl)C(=O)C(NC(=O)CC)=C(Cl)C1=O,inactive
12,CNC(=O)/C=C/c1cc(C(=O)c2ccc(Cl)cc2Cl)cn1C,inactive
13,O=C(C[n+]1ccc2c(c1)nnn2-c1ccccc1)c1ccc(Cl)cc1,inactive
14,CCCN1CN(c2ccccc2)C(=S)N(c2ccccc2)C1,inactive
15,COc1cccc(CNC(=O)C(CC(C)C)NC(=O)c2ccccc2C)c1 (stereo not given),inactive
16,COc1ccc(-n2c(C)cc(=O)[nH]c2=O)cc1,inactive
17,CCOC(=O)C1=C(C)N(c2ccc(OC)cc2)C(=O)/C1=C\c1ccc(O)c(OCC)c1,inactive
18,Cc1cc2c(c(=O)o1)C(CCC1CCCCC1)C(C#N)=C(N)O2 (stereo not given),inactive
19,Cc1ccc(C)c(-n2c(SCC(=O)NC(C(=O)O)C(C)C)nnc2-c2cccc(Cl)c2)c1 (stereo not given),inactive
20,CCC(C)Nc1nc(N)c([N+](=O)[O-])c(NCCO)n1 (stereo not given),inactive

# From PubChem BioAssay AID493185 (National Center for Advancing Translational Sciences (NCATS), 2011)
